# Data as given in ChEMBL document CHEMBL3988442, “University of Dundee, Small-Polar-MMV Screening Library” (2021).
# Target: T1, Proteasome subunit beta (Trypanosoma cruzi) (UniProt O96673)
# T1 sequence (whole entry): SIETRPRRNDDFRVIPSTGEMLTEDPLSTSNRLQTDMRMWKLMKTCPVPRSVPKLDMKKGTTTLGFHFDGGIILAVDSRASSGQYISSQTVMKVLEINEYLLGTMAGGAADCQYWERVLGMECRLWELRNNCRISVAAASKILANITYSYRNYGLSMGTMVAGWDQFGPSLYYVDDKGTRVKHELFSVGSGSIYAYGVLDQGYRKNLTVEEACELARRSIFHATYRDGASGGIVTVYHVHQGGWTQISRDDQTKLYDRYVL
# Assay: Trypanosoma cruzi proteasome chymotrypsin-like activity (TcProtChymo) assay. Also: in the data most compounds retested in dose-response had high values.
# Assay type: functional
# Parameters: scale not given: direction of the effect not stated beside the values
# Settings: 9.37 µM
row,Compound,Percent Effect
1,CN(C)CC1(O)CCN(S(=O)(=O)c2ccc(F)cc2)C1 (stereo not given),17.3%
2,CCc1noc(C(C)N2CCN(Cc3nc(C)c(C)o3)CC2)n1 (stereo not given),0.668%
3,CS(=O)(=O)CCC(=O)NC1(c2cccc(Br)c2)CC1,15%
4,Fc1cccc(CN2CCC(c3n[nH]c4ncccc34)CC2)c1F,18.2%
5,CN(C)C(=O)CN1CCC2(CCN(Cc3nccs3)CC2)C1=O,12.5%
6,CCc1nnc2n1CCN(C(=O)C(C)COCc1ccccc1)C2 (stereo not given),6.68%
7,Cc1ccc(N2CC3(COCCN(Cc4cccnc4)C3)OCC2=O)s1 (stereo not given),4.18%
8,Cc1nc(C)n(CC2CN(Cc3cccnc3)CCO2)n1 (stereo not given),6.85%
9,COc1ccc(C2=CCN(C(=O)CN(C)CC(C)C#N)CC2)cc1 (stereo not given),0.901%
10,CC(NC(=O)Cn1cccn1)c1ccc2c(c1)OCCCO2 (stereo not given),10.1%
11,CCn1cnnc1CNC(=O)N1CCN(Cc2ccccc2)CC1,12.1%
12,NC(=O)Nc1cccc(Oc2ccccn2)c1,8.53%
13,Cc1ccc(CN(Cc2ccccn2)C2CC(C)(C)NC(C)(C)C2)s1,8.27%
14,CC(C)c1nccn1CCCNC(=O)c1ccc(-c2cncnc2)nc1,16.2%
15,Cc1nc(CN2CCN(CC(=O)Nc3c(C)cccc3C)CC2)no1,15%
16,c1cnn(Cc2nnc(C3CCN(C4CCOCC4)CC3)n2C2CC2)c1,16.2%
17,CCc1noc(CN2CCCC2c2noc(C3CC3)n2)n1 (stereo not given),12.8%
18,Fc1ccc(OCCCN2CCOC(Cn3cncn3)C2)cc1 (stereo not given),3.43%
19,CS(=O)(=O)NCCCN1CCCCC1c1cc2ccccc2[nH]1 (stereo not given),5.65%
20,CCC1=N[C@@]2(CC[C@@H]3CN(Cc4ccc(Cl)cc4)C[C@@H]32)C(=O)N1,20.3%

row,Compound,Percent Effect
1,NC(=O)C1(c2cnccn2)CCCN1Cc1cc2ccccc2o1 (stereo not given),14.2%
2,CS(=O)(=O)N1CCCCCC1C1CCN(c2ncccc2C#N)CC1 (stereo not given),-0.668%
3,CC(C)CN1Cc2c(C(=O)N(C)C)ncn2-c2ccccc2S1(=O)=O,11.6%
4,CC(C)N1CCC(Cc2cncc(-c3ccccc3C(=O)O)n2)CC1,4.32%
5,O=C(c1ccsc1)N1CC[C@H]2C[C@@H](c3nnc(C4CC4)o3)O[C@@H]2C1,19.5%
6,Cn1nnc2c1C(COCC1CC1)CN(C(=O)Cc1ccsc1)C2 (stereo not given),9.57%
7,Cc1noc(C)c1CN1CC[C@@H](OCC2CC2)[C@@H](Cc2ccccc2)C1,14%
8,Cc1ccc(CC2CCCN2CC(=O)NCc2ccccn2)cc1 (stereo not given),8.53%
9,CCCC1CCCN(Cc2csc(-c3cnn(C)c3)n2)CC1 (stereo not given),20.4%
10,COc1c(CNCC(O)c2cccc(F)c2)c(C(C)C)nn1C (stereo not given),18.7%
11,CC(NC(=O)NCCCO)c1ccc2c(c1)OCCO2 (stereo not given),14.2%
12,Cc1c(C2CCCN(C(=O)C3CC3)C2)n2c(nc1=O)CCC2 (stereo not given),15.4%
13,CCn1cc(CN2CCCn3nc(CCC(=O)NCCO)cc3C2)cn1,19.8%
14,Fc1ccc2[nH]c(C3CCCN3CCc3ccccn3)nc2c1 (stereo not given),18.6%
15,O=C(CCc1cscn1)N1CCCC1c1noc(C2CC2)n1 (stereo not given),11.3%
16,CCn1c(CN2CCCN(C(=O)OC)CC2)nc2c(F)cccc21,9.69%
17,Cc1nc(C)n(CC2CN(Cc3cccc(C(N)=O)c3)CCO2)n1 (stereo not given),9.72%
18,O=C(C1CC(=O)N(C2CCCC2)C1)N1CCN(CCn2cccc2)CC1 (stereo not given),16.9%
19,CCN(Cc1nc2c(cnn2C)c(=O)[nH]1)c1ccc(OC)c(OC)c1,23.3%
20,NC(=O)C1CCN(Cc2cccc(NC(=O)c3ccsc3)c2)CC1,7.85%

# Species: Homo sapiens
# Assay: To identify inhibition of the IFN signalling (Jak-Stat) pathway via expression of an eGFP reporter gene under the control of an IFN-stimulated response element (ISRE) containing MxA promoter.
# Assay type: functional
# Parameters: scale not given: direction of the effect not stated beside the values
# Settings: 30 µM
row,Compound,Percent Effect
1,CN(C)CC1(O)CCN(S(=O)(=O)c2ccc(F)cc2)C1 (stereo not given),10.1%
2,CCc1noc(C(C)N2CCN(Cc3nc(C)c(C)o3)CC2)n1 (stereo not given),20.8%
3,CS(=O)(=O)CCC(=O)NC1(c2cccc(Br)c2)CC1,-3.85%
4,Fc1cccc(CN2CCC(c3n[nH]c4ncccc34)CC2)c1F,18.6%
5,CN(C)C(=O)CN1CCC2(CCN(Cc3nccs3)CC2)C1=O,13.1%
6,CCc1nnc2n1CCN(C(=O)C(C)COCc1ccccc1)C2 (stereo not given),-1.54%
7,Cc1ccc(N2CC3(COCCN(Cc4cccnc4)C3)OCC2=O)s1 (stereo not given),21.4%
8,Cc1nc(C)n(CC2CN(Cc3cccnc3)CCO2)n1 (stereo not given),-13.4%
9,COc1ccc(C2=CCN(C(=O)CN(C)CC(C)C#N)CC2)cc1 (stereo not given),10.5%
10,CC(NC(=O)Cn1cccn1)c1ccc2c(c1)OCCCO2 (stereo not given),32.9%
11,CCn1cnnc1CNC(=O)N1CCN(Cc2ccccc2)CC1,0.217%
12,NC(=O)Nc1cccc(Oc2ccccn2)c1,0.913%
13,Cc1ccc(CN(Cc2ccccn2)C2CC(C)(C)NC(C)(C)C2)s1,5.16%
14,CC(C)c1nccn1CCCNC(=O)c1ccc(-c2cncnc2)nc1,17.9%
15,Cc1nc(CN2CCN(CC(=O)Nc3c(C)cccc3C)CC2)no1,-5.46%
16,c1cnn(Cc2nnc(C3CCN(C4CCOCC4)CC3)n2C2CC2)c1,12.2%
17,CCc1noc(CN2CCCC2c2noc(C3CC3)n2)n1 (stereo not given),19.7%
18,Fc1ccc(OCCCN2CCOC(Cn3cncn3)C2)cc1 (stereo not given),2.48%
19,CS(=O)(=O)NCCCN1CCCCC1c1cc2ccccc2[nH]1 (stereo not given),-8.5%
20,CCC1=N[C@@]2(CC[C@@H]3CN(Cc4ccc(Cl)cc4)C[C@@H]32)C(=O)N1,3.29%

row,Compound,Percent Effect
1,NC(=O)C1(c2cnccn2)CCCN1Cc1cc2ccccc2o1 (stereo not given),1.46%
2,CS(=O)(=O)N1CCCCCC1C1CCN(c2ncccc2C#N)CC1 (stereo not given),-7.75%
3,CC(C)CN1Cc2c(C(=O)N(C)C)ncn2-c2ccccc2S1(=O)=O,-4.16%
4,CC(C)N1CCC(Cc2cncc(-c3ccccc3C(=O)O)n2)CC1,13.7%
5,O=C(c1ccsc1)N1CC[C@H]2C[C@@H](c3nnc(C4CC4)o3)O[C@@H]2C1,-4.29%
6,Cn1nnc2c1C(COCC1CC1)CN(C(=O)Cc1ccsc1)C2 (stereo not given),4.27%
7,Cc1noc(C)c1CN1CC[C@@H](OCC2CC2)[C@@H](Cc2ccccc2)C1,1.91%
8,Cc1ccc(CC2CCCN2CC(=O)NCc2ccccn2)cc1 (stereo not given),-4.78%
9,CCCC1CCCN(Cc2csc(-c3cnn(C)c3)n2)CC1 (stereo not given),20.6%
10,COc1c(CNCC(O)c2cccc(F)c2)c(C(C)C)nn1C (stereo not given),5.92%
11,CC(NC(=O)NCCCO)c1ccc2c(c1)OCCO2 (stereo not given),2.1%
12,Cc1c(C2CCCN(C(=O)C3CC3)C2)n2c(nc1=O)CCC2 (stereo not given),3.94%
13,CCn1cc(CN2CCCn3nc(CCC(=O)NCCO)cc3C2)cn1,-0.55%
14,Fc1ccc2[nH]c(C3CCCN3CCc3ccccn3)nc2c1 (stereo not given),-28.3%
15,O=C(CCc1cscn1)N1CCCC1c1noc(C2CC2)n1 (stereo not given),6.02%
16,CCn1c(CN2CCCN(C(=O)OC)CC2)nc2c(F)cccc21,-5.04%
17,Cc1nc(C)n(CC2CN(Cc3cccc(C(N)=O)c3)CCO2)n1 (stereo not given),-7.92%
18,O=C(C1CC(=O)N(C2CCCC2)C1)N1CCN(CCn2cccc2)CC1 (stereo not given),23%
19,CCN(Cc1nc2c(cnn2C)c(=O)[nH]1)c1ccc(OC)c(OC)c1,27%
20,NC(=O)C1CCN(Cc2cccc(NC(=O)c3ccsc3)c2)CC1,17%
